Bioassay records from PubChem.
MITF TRPM1 inh = reduces MITF-dependent TRPM1 promoter luciferase signal; AID 488899; inhibition, % at 12.5 µM; SK-MEL-5 TRPM1 promoter luciferase, 24 h; 330,000 compounds, 0.83% hits;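 active = mean inhibition across replicates of 60% or more, whatever share of single replicates reaches that level; inconclusive = some that reach 60%, reason not given; inactive = mean inhibition across replicates below 60%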
Shn3 3UTR inh = inhibitors of Schnurri-3 3'UTR reporter in osteoblasts. Clone20 osteoblast Shn3 3'UTR firefly luciferase, 24 h. inhibition, % at 12.5 µM. 360,000 compounds, 0.52% hits;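 active = mean inhibition of at least 75% with every replicate also reaching 75%; inconclusive = mean inhibition at least 75% but some replicate below; inactive = mean inhibition below 75%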;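 note: 0% = median of neutral control wells and 100% = pilot-screen positive control compound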
aSyn 5UTR inh = 5' untranslated region of α-synuclein, MLPCN primary screen | alpha-synuclein 5'UTR reporter, inhibitor activity | inhibition, % (tested at 7.5 µM) | 300,000 compounds, 0.82% hits; in the data active = inhibition above about 60%; inconclusive = no clear call, values can overlap the other calls;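 note: H4 neuroglioblastoma cells stably carrying SNCA 5'UTR luciferase fusion; 0% = DMSO wells and 100% = positive control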
PAX8 reporter = lowers PAX8-driven luciferase in RMG-I cells; RMG-I TPO-luciferase reporter, SteadyGlo, 24 h; inhibition, % at 12.6 µM; 360,000 compounds, 1.2% hits; AID 652154;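 active = mean replicate inhibition at least 60% with every replicate also reaching 60%; inconclusive = only one of the two criteria is met; inactive = mean below 60% and not all replicates reaching 60%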;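 note: luciferase light reporting Pax8 driven TPO promoter activity; plate controls were median of neutral control wells for no effect and mitoxantrone controls for full effect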
EBV LMP1 NFkB = reduces LMP1-driven NF-kappaB luciferase signal; AID 504558; 350,000 compounds, 0.69% hits; inhibition, % at 12.5 µM; LMP1-induced NF-kappaB luciferase reporter cells, luminescence; in the data active = inhibition above about 41%; inconclusive = no clear call, values can overlap the other calls;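 note: 0% = neutral control wells and 100% = reference inhibitor control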
* marks the source's active call; other numbers are inactive results. Rows were chosen to be rich in hits. Some 2.1% of all compounds tested hit in one or more screens of this group.

Screening CCOC(=O)Cc1cc(-c2ccccc2)nc2ccc3ccccc3c12 returned MITF TRPM1 inh 12.9, Shn3 3UTR inh -20.5, aSyn 5UTR inh 5.9, PAX8 reporter 23.0 and EBV LMP1 NFkB 1.9.
`C[C@H]1CN([C@@H](C)CO)C(=O)Cc2cc(NC(=O)NC3CCCCC3)ccc2O[C@@H]1CN(C)Cc1ccc(-c2ccccc2)cc1` gave PAX8 reporter 103.3*.
For CC(C)Cn1c(=O)c(C(=O)Nc2ccccc2S(N)(=O)=O)c(O)c2ccccc21 the results were MITF TRPM1 inh 4.6, Shn3 3UTR inh 0.5, aSyn 5UTR inh 7.6 and EBV LMP1 NFkB 2.3.
For Cc1ccc(S(=O)(=O)N(C)C[C@H]2OCCCC[C@H](C)Oc3ccc(NS(=O)(=O)c4ccc(Cl)cc4)cc3C(=O)N([C@H](C)CO)C[C@H]2C)cc1 the results were PAX8 reporter 31.1.
For Cc1ccc(S(=O)(=O)Nc2ccc3c(c2)CC(=O)N([C@H](C)CO)C[C@@H](C)[C@@H](CN(C)Cc2ccc(C(F)(F)F)cc2)O3)cc1 the results were PAX8 reporter 5.5.
Screening Cc1ccc(C(=O)Nc2cccc(C(F)(F)F)c2)cc1Nc1cnccn1 returned MITF TRPM1 inh 4.8, Shn3 3UTR inh 11.6, aSyn 5UTR inh 34.3, PAX8 reporter 3.1 and EBV LMP1 NFkB 15.5.
NS(=O)(=O)c1ccc(Oc2ccc(S(N)(=O)=O)cc2)cc1 was read as MITF TRPM1 inh 9.2, Shn3 3UTR inh -15.7, aSyn 5UTR inh 7.9, PAX8 reporter 0.1 and EBV LMP1 NFkB 5.6.
`CN(C)S(=O)(=O)c1ccc(Cl)c(NC(=O)CN2CCNC(=O)C2)c1` gave MITF TRPM1 inh 7.5, Shn3 3UTR inh -11.0, aSyn 5UTR inh -27.2, PAX8 reporter -10.5 and EBV LMP1 NFkB -27.4.
`CCCCCCCNC(=O)C1(CC2CC(c3ccc(Cl)cc3)=NO2)CCN(C(=O)Cc2ccc(F)cc2)CC1` (stereo not drawn) gave MITF TRPM1 inh -3.7, Shn3 3UTR inh 9.4, aSyn 5UTR inh 4.3, PAX8 reporter 36.3 and EBV LMP1 NFkB 2.6.
COc1cccc(-c2cc(=O)c3cc(NC(=O)c4ccc(N(C)C)cc4)ccc3[nH]2)c1 was read as aSyn 5UTR inh 115.0*.
Screening COc1ccc(S(=O)(=O)Nc2ccc3c(c2)C(=O)N([C@H](C)CO)C[C@H](C)[C@H](CN(C)S(=O)(=O)c2ccc(Cl)cc2)OCCCC[C@@H](C)O3)cc1 returned PAX8 reporter 1.3.
For CCOc1ccc(-n2c(C)cc(C(=O)CCl)c2C)cc1 the results were MITF TRPM1 inh 69.4*, Shn3 3UTR inh 77.4, aSyn 5UTR inh 110.8*, PAX8 reporter 16.6 and EBV LMP1 NFkB 5.1.
For O=C(NC1CCCCC1)c1ccc(S(=O)(=O)c2ccccc2)cc1 the results were MITF TRPM1 inh -1.1, Shn3 3UTR inh 7.2, aSyn 5UTR inh 31.7, PAX8 reporter 13.7 and EBV LMP1 NFkB 1.1.
Screening C[C@@H]1CCCCO[C@@H](CN(C)Cc2ccc(Cl)c(Cl)c2)[C@@H](C)CN([C@H](C)CO)C(=O)c2cc(NC(=O)c3ccccc3)ccc2O1 returned PAX8 reporter 15.1.
`COc1ccc(-c2cc(-c3ccccc3)c(C#N)c(S(C)(=O)=O)n2)cc1` gave MITF TRPM1 inh 19.0, Shn3 3UTR inh -39.3, aSyn 5UTR inh 1.5, PAX8 reporter 92.7* and EBV LMP1 NFkB -0.5.
Screening CN(CC(=O)Nc1ccccc1Cl)C(=O)c1cccc(S(=O)(=O)N2CCN(c3ccccc3)CC2)c1 returned MITF TRPM1 inh 27.9, Shn3 3UTR inh 87.4*, PAX8 reporter 18.1 and EBV LMP1 NFkB 21.8.
`COc1ccccc1NC(=O)c1ccc(NC(=O)C2COc3ccccc3O2)cc1` (stereo not drawn) gave MITF TRPM1 inh -5.5, Shn3 3UTR inh 23.7, aSyn 5UTR inh 33.7, PAX8 reporter -6.3 and EBV LMP1 NFkB -11.9.
O=C(O)CCCCCCCCCCP(=O)(c1ccccc1)c1ccccc1 was read as MITF TRPM1 inh 2.3, Shn3 3UTR inh 13.9, aSyn 5UTR inh 4.2, PAX8 reporter 6.8 and EBV LMP1 NFkB -8.4.
For CCN(CC)S(=O)(=O)c1cccc(NC(=O)Nc2cccc(C(F)(F)F)c2)c1 the results were MITF TRPM1 inh 34.5, Shn3 3UTR inh 65.3, aSyn 5UTR inh 48.8, PAX8 reporter 102.0* and EBV LMP1 NFkB 46.0*.
`CCOC(=O)c1cc(-c2ccccc2)n(CC(=O)Nc2ccc(OC)c(OC)c2)c1C` gave MITF TRPM1 inh 10.7, Shn3 3UTR inh 11.6, aSyn 5UTR inh 10.5, PAX8 reporter 16.9 and EBV LMP1 NFkB -15.2.
`O=C(Nc1nnc(S(=O)(=O)N2CCCCC2)s1)c1ccc(Cl)cc1` gave Shn3 3UTR inh -0.3, aSyn 5UTR inh 22.2, PAX8 reporter -5.3 and EBV LMP1 NFkB 3.0.
For CCCCNS(=O)(=O)c1ccc(S(=O)(=O)NCc2ccncc2)cc1 the results were MITF TRPM1 inh 22.7, Shn3 3UTR inh 85.9*, aSyn 5UTR inh -5.2 and EBV LMP1 NFkB 4.8.
O=C(Nc1ccc(F)cc1)Nc1cc(OCC(F)(F)F)cc(OCC(F)(F)F)c1 was read as MITF TRPM1 inh 81.1*, Shn3 3UTR inh 90.3*, aSyn 5UTR inh 86.0*, PAX8 reporter 82.8* and EBV LMP1 NFkB 28.4.
For CC1(C)CC(=O)C2=C(C1)Oc1nc3ccccc3cc1C2C(C#N)C#N (stereo not drawn) the results were MITF TRPM1 inh 80.5*, Shn3 3UTR inh -16.4, aSyn 5UTR inh 29.2 and EBV LMP1 NFkB 6.1.
CCC(=O)Nc1sc2c(c1C(N)=O)CCN(C(C)=O)C2 was read as Shn3 3UTR inh -19.6, aSyn 5UTR inh -1.4, PAX8 reporter -0.4 and EBV LMP1 NFkB -8.4.
Screening Clc1cccc(CN2CCCCCC2)c1 returned MITF TRPM1 inh 12.4, Shn3 3UTR inh 4.9, aSyn 5UTR inh -9.4, PAX8 reporter -3.6 and EBV LMP1 NFkB 80.2*.
For COC(=O)c1ccc2c(c1O)C(=O)c1ccccc1C2=O the results were MITF TRPM1 inh 97.1*, Shn3 3UTR inh -21.6, aSyn 5UTR inh -15.7 and EBV LMP1 NFkB -10.2.
For O=C1C=C(Nc2ccc(O)cc2)C(=O)c2ccccc21 the results were MITF TRPM1 inh 50.1, Shn3 3UTR inh -38.9, aSyn 5UTR inh 67.5*, PAX8 reporter -25.3 and EBV LMP1 NFkB 3.1.
For Cc1cc(C)c2nc(NNC(=O)c3ccc(S(=O)(=O)N4CC(C)CC(C)C4)cc3)sc2c1 (stereo not drawn) the results were MITF TRPM1 inh 68.8*, Shn3 3UTR inh 89.7*, aSyn 5UTR inh 71.9*, PAX8 reporter 48.0 and EBV LMP1 NFkB 37.9.
Screening COC(=O)c1cc(=O)nc2sccn12 returned MITF TRPM1 inh -2.3, Shn3 3UTR inh -15.9, aSyn 5UTR inh 2.8, PAX8 reporter 7.8 and EBV LMP1 NFkB -7.9.
`Cc1ccccc1-c1ccc([C@@H]2[C@H](CO)N3CCCCN(C(=O)Nc4cccc(F)c4)C[C@@H]23)cc1` gave PAX8 reporter 107.9*.
N#Cc1ccc(NC(=O)Nc2ccc(Oc3ccc(NC(=O)Nc4ccc(C#N)cc4)cc3)cc2)cc1 was read as MITF TRPM1 inh inconclusive, Shn3 3UTR inh 91.3*, aSyn 5UTR inh 73.7*, PAX8 reporter 72.7* and EBV LMP1 NFkB 14.9.
